# ± gives the standard deviation of the averaged measurements. About 5,400 targets were measured; listed, in parts, are those with the largest changes and a random draw of the rest.
# Target: T1, UniProt Q9NPI1|Q9NPI1-2
# T1 sequence (whole entry): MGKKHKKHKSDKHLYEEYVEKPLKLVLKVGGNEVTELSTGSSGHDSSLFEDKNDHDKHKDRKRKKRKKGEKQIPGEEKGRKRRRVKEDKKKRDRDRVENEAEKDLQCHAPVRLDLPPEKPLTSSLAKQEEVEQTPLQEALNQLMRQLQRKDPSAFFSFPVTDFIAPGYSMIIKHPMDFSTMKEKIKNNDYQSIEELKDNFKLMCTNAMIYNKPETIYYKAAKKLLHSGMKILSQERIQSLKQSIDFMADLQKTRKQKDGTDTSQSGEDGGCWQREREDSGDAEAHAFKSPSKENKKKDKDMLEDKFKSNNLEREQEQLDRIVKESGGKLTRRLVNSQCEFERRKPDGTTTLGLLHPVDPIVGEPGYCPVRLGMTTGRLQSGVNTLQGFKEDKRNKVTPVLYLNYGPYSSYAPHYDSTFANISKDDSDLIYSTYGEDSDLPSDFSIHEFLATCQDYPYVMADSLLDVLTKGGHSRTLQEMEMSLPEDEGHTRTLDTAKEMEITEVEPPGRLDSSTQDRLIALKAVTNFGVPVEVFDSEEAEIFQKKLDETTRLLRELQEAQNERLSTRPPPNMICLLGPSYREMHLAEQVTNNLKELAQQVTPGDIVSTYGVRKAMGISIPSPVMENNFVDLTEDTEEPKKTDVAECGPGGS
# Assay: NP40-soluble protein abundance relative to vehicle (solubility fold change) (ratio); higher = more soluble protein in presence of GTP
# Method: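 Solubility proteome profiling in Jurkat crude lysate. Lysate was treated with Mg-GTP (0.1-10 mM) for 10 min at room temperature and 3 min at 37 °C, then solubilised with 0.8% NP40 and benzonase, followed by ultracentrifugation. Proteins were quantified by TMT10 LC-MS/MS; the value is the NP40-soluble abundance relative to the NP40-processed vehicle, from 3 independent experiments.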
smiles,measurement,setting,value
Nc1nc2c(ncn2[C@@H]2O[C@H](COP(=O)(O)OP(=O)(O)OP(=O)(O)O)[C@@H](O)[C@H]2O)c(=O)[nH]1 [guanosine triphosphate],NP40-soluble protein abundance,concentration: 0.1mM,1.09 ± 0.029
same,NP40-soluble protein abundance,concentration: 0.5mM,1.11 ± 0.036
same,NP40-soluble protein abundance,concentration: 1mM,1.22 ± 0.041
same,NP40-soluble protein abundance,concentration: 2mM,1.36 ± 0.098
same,NP40-soluble protein abundance,concentration: 4mM,1.4 ± 0.18
same,NP40-soluble protein abundance,concentration: 6mM,1.47 ± 0.2
same,NP40-soluble protein abundance,concentration: 8mM,1.58 ± 0.32
same,NP40-soluble protein abundance,concentration: 10mM,1.56 ± 0.28
